Screens (PubChem)
Many of the other results were omitted from the sample, so hits are more common in it than they were.
KDM5B inhibitor: inhibitors of human KDM5B histone demethylase; KDM5B demethylase, FDH-coupled NADH fluorescence (FDH is formaldehyde dehydrogenase); Potency, µM (highest dose often 57.7 µM), most hits filed as inhibitors; hit rate 2.6% among 220,000; AID 1347165; active = well fitted inhibition curve with a large enough effect; also: 0% is about no effect; nearly all actives have a fitted effect of over 70% in size
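Measured: NADH fluorescence change, 30 min, RT. System: KDM5BΔAP 200 nM final, H3K4me3 peptide, α-KG, Fe(II), ascorbate, NAD⁺ plus FDH, pH 7.5 HEPES. Compounds: titrated, 10 min pre-incubation with enzyme.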
Numbers without * were called inactive; i = inactive. Potency is read from the fitted curve at half-maximal effect.

SMILES	KDM5B inhibitor
Cc1c(C(=O)Nc2ccc3oc(-c4ccc(F)cc4)nc3c2)cccc1[N+](=O)[O-]	i
N#Cc1cccc(-c2cn3c(n2)N(C(=O)CC2CCCC2)CCC3)c1	20µM*
Cc1ccc(-c2cc(C(=O)O)c3ccccc3n2)o1	i
O=C(NCc1ccc(Cl)cc1)c1ccnc2[nH]ccc12	28µM*
COc1ccc(/C=C/c2nc3ccccc3[nH]c2=O)c(OC)c1	i
O=C(c1ccncc1)N1CCC(Oc2cccnc2)C1 (configuration not stated)	i
Cc1noc(C)c1COC(=O)c1ccc(Cl)c(S(=O)(=O)N2CCCCCC2)c1	i
CC(=O)N1Cc2ccccc2OC2(CCN(C(=O)N(C)C)CC2)C1	i
COc1ccc(S(=O)(=O)Nc2nc3ccccc3nc2Nc2ccccc2)cc1	i
O=C1CCN(Cc2ccccc2)CCOCCN1	i
Cc1cc2c(c(=O)o1)C(c1ccco1)C(C#N)=C(N)O2 (configuration not stated)	i
Cc1ccccc1-c1nc(SCc2cc(=O)n3nc(C(C)C)sc3n2)n[nH]1	i
CN(C)c1ccc(CN2CC[C@H](c3nc4ncccc4[nH]3)C2)cc1	i
N#Cc1nc(-c2ccc(S(=O)(=O)N3CCCC3)cc2)oc1N1CCN(c2cccc(Cl)c2)CC1	i
O=C(c1ccc(Cl)s1)N1CCN(c2ncccn2)CC1	i
O=C1NCC2(CCCN(C(=O)c3cn[nH]c3-n3cnnn3)C2)O1 (configuration not stated)	i
Cc1ccc2c(C(=O)N3CCN(C(C)C)CC3)cc(NC(=O)C(C)C)cc2n1	25µM*
CC(C)NC(=O)N1CCC2(CC1)CN(C(=O)c1ccnc(N)c1)Cc1ccccc1O2	79µM*
O=C(COC(=O)c1cccc(C(F)(F)F)c1)c1cccc([N+](=O)[O-])c1	i
Cc1ccc(S(=O)(=O)N2CCN(Cc3csc(C)n3)CC2)c(Br)c1	i
N#Cc1ccccc1COC(=O)c1ccc(-c2ccc(C=O)o2)cc1	i
Cc1cc(C)c(CNC(=O)c2nc(-c3ccc(CN(C)C)cc3)cc3[nH]ccc23)c(=O)[nH]1	i
O=C(NCc1cccs1)c1nc2sccn2c1Br	i
O=C1NC2(CCN(Cc3ccc(F)cc3)CC2)Oc2ccccc21	i
O=C(Nc1ncc(-c2cccc(F)c2)c2c1OCC2)c1cccnc1	i
SMILES	KDM5B inhibitor
COc1ccc(C(=O)N2CC[C@@H](CC(=O)O)[C@@H](CCN3CCC(C(N)=O)CC3)C2)cc1	i
COc1ccc(CNC(=O)c2ccc3c(c2)NC(=O)CCS3)cc1	i
CNc1nc(-c2ccc3c(c2)OCCCO3)cs1	i
Cc1cccc(CN2CCCC(O)(CNCc3cccc(C)n3)C2=O)c1 (configuration not stated)	i
COC(=O)CNC(=O)c1ccc(C)cc1C	i
O=C(Nc1ccccc1-c1ccccc1)c1cc(F)cc(F)c1	i
NC(=O)c1cccc(-c2ccc3c(n2)CN(Cc2ccc(F)cc2)C(=O)CO3)c1	35µM*
CC1(C(=O)NCc2cccnc2)CCc2cnc(NCc3ccccc3)nc21 (configuration not stated)	32µM*
CCCNS(=O)(=O)c1ccc(OCC(=O)NCc2cccnc2)cc1	i
Cc1ccc(C(=O)NC(c2cccnc2)c2ccc(C)c(C)c2)cc1 (configuration not stated)	i
O=C(NCCNc1cccnc1)C1CCC(=O)N(Cc2ccc(Cl)cc2)C1 (configuration not stated)	11µM*
O/N=C1\CC(c2ccccc2)Oc2c(Cl)cc(Cl)cc21 (configuration not stated)	i
Cn1ncc(N2CCC(CNC(=O)c3cn4cccnc4n3)C2)cc1=O (configuration not stated)	28µM*
COCCNC(=O)c1ccc2c(c1)N(C)C(CC(=O)Nc1ccc[nH]c1=O)CO2 (configuration not stated)	28µM*
